Values joined by “and” are separate entries in the source; they are usually repeats but may differ in a detail not shown here. Equal entries are not always repeated. Hit rate of the full screen: of about 5,500 compounds, about 2,000 (36%) were called active. About 18% were inconclusive and are not listed. No stated cut-off is given here; in the data, active means normalized growth mostly below about 0.91 (no sharp cut-off); inconclusive means no clear call, values can overlap the other calls; inactive means mostly above about 0.92. The list shows a part of the results.
Experiment: chemical genetic growth profiling, strain panel (AID 1159580);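 further: tested at 20 µM; growth read once vehicle control cultures reached saturation at 30 °C; 1 = growth at the plate median or of vehicle wells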
Conditions: growth OD

Measured: normalized growth

COc1cc2c(cc1OC)-c1cc3ccc(OC)c(OC)c3c[n+]1CC2
inactive: S. cerevisiae deletion strains, locus YJR075W, strain HOC1, stronger effect = lower value 0.985 and 1.03 | S. cerevisiae deletion strains, locus YKL009W, strain mrt4, stronger effect = lower value 0.972 and 0.995 | S. cerevisiae deletion strains, locus YKL068W, stronger effect = lower value 0.996 and 1.01 | S. cerevisiae deletion strains, locus YKL085W, strain MDH1 (second series), stronger effect = lower value 0.995 and 0.999 | S. cerevisiae deletion strains, locus YKL085W, strain MDH1, stronger effect = lower value 0.995 and 0.999 | S. cerevisiae deletion strains, locus YKL160W, strain elf1, stronger effect = lower value 0.982 | S. cerevisiae deletion strains, locus YKL190W, strain CNB1, stronger effect = lower value 0.995 and 1.02 | S. cerevisiae deletion strains, locus YKR001C, strain vps1, stronger effect = lower value 0.971 and 1.02 | S. cerevisiae deletion strains, locus YKR026C, strain gcn3, stronger effect = lower value 0.966 | S. cerevisiae deletion strains, locus YKR091W, strain srl3, stronger effect = lower value 0.984 | S. cerevisiae deletion strains, locus YLL001W, strain dnm1, stronger effect = lower value 0.972 | S. cerevisiae deletion strains, locus YLL026W, stronger effect = lower value 0.983 | S. cerevisiae deletion strains, locus YLL041C, strain sdh2, stronger effect = lower value 0.984 | S. cerevisiae deletion strains, locus YLR027C, strain aat2, stronger effect = lower value 0.978 | S. cerevisiae deletion strains, locus YLR039C, strain RIC1, stronger effect = lower value 1 and 0.981 | S. cerevisiae deletion strains, locus YLR058C, strain SHM2, stronger effect = lower value 0.985 and 1.02 | S. cerevisiae deletion strains, locus YLR102C, strain apc9, stronger effect = lower value 0.986 and 1.02 | S. cerevisiae deletion strains, locus YLR113W, strain HOG1, stronger effect = lower value 1.03 | S. cerevisiae deletion strains, locus YLR221C, strain rsa3, stronger effect = lower value 1.01 | S. cerevisiae deletion strains, locus YLR258W, strain gsy2, stronger effect = lower value 1 | S. cerevisiae deletion strains, locus YLR262C, strain YPT6 (second series), stronger effect = lower value 0.969 | S. cerevisiae deletion strains, locus YLR262C, strain YPT6, stronger effect = lower value 1.02 and 0.979 | S. cerevisiae deletion strains, locus YLR268W, strain sec22, stronger effect = lower value 1.01 and 1.04 | S. cerevisiae deletion strains, locus YLR320W, strain mms22, stronger effect = lower value 0.997 | S. cerevisiae deletion strains, locus YLR330W, strain CHS5, stronger effect = lower value 0.991 and 1.01 | S. cerevisiae deletion strains, locus YLR342W, strain FKS1 (second series), stronger effect = lower value 0.978 and 0.987 | S. cerevisiae deletion strains, locus YLR342W, strain FKS1, stronger effect = lower value 0.995 | S. cerevisiae deletion strains, locus YLR357W, strain rsc2, stronger effect = lower value 0.984 | S. cerevisiae deletion strains, locus YLR370C, strain arc18, stronger effect = lower value 0.975 | S. cerevisiae deletion strains, locus YLR371W, strain rom2, stronger effect = lower value 0.978 and 1.01 | S. cerevisiae deletion strains, locus YLR384C, strain iki3, stronger effect = lower value 0.969 | S. cerevisiae deletion strains, locus YLR418C, strain cdc73, stronger effect = lower value 0.994 and 1 | S. cerevisiae deletion strains, locus YML016C, strain PPZ1, stronger effect = lower value 0.982 and 1.01 | S. cerevisiae deletion strains, locus YML032C, strain rad52, stronger effect = lower value 0.972 and 0.998 | S. cerevisiae deletion strains, locus YML120C, strain ndi1, stronger effect = lower value 0.987 | S. cerevisiae deletion strains, locus YML124C, strain tub3, stronger effect = lower value 0.993 and 1.02 | S. cerevisiae deletion strains, locus YMR058W, strain fet3, stronger effect = lower value 0.978 | S. cerevisiae deletion strains, locus YMR078C, strain ctf18, stronger effect = lower value 0.979 and 1.01 | S. cerevisiae deletion strains, locus YMR125W, strain sto1, stronger effect = lower value 0.958 | S. cerevisiae deletion strains, locus YMR129W, stronger effect = lower value 0.985 | S. cerevisiae deletion strains, locus YMR205C, strain PFK2, stronger effect = lower value 0.955 | S. cerevisiae deletion strains, locus YMR223W, strain ubp8, stronger effect = lower value 0.977 and 1.01 | S. cerevisiae deletion strains, locus YMR231W, strain pep5, stronger effect = lower value 1 | S. cerevisiae deletion strains, locus YMR263W, strain SAP30, stronger effect = lower value 0.998 | S. cerevisiae deletion strains, locus YMR307W, strain GAS1, stronger effect = lower value 0.984 and 1.03 | S. cerevisiae deletion strains, locus YNL067W, strain RPL9B, stronger effect = lower value 0.998 and 1.05 | S. cerevisiae deletion strains, locus YNL071W, strain lat1, stronger effect = lower value 0.994 | S. cerevisiae deletion strains, locus YNL128W, strain TEP1, stronger effect = lower value 0.999 | S. cerevisiae deletion strains, locus YNL153C, strain GIM3, stronger effect = lower value 1.01 | S. cerevisiae deletion strains, locus YNL183C, strain NPR1, stronger effect = lower value 0.978 | S. cerevisiae deletion strains, locus YNL209W, strain ssb2, stronger effect = lower value 0.977 | S. cerevisiae deletion strains, locus YNL233W, strain BNI4, stronger effect = lower value 0.981 and 1.03 | S. cerevisiae deletion strains, locus YNL248C, strain rpa49, stronger effect = lower value 0.982 | S. cerevisiae deletion strains, locus YNL250W, strain rad50, stronger effect = lower value 0.989 and 1.02 | S. cerevisiae deletion strains, locus YNL271C, strain bni1, stronger effect = lower value 0.986 and 1.01 | S. cerevisiae deletion strains, locus YNL298W, strain CLA4, stronger effect = lower value 0.995 and 1.02 | S. cerevisiae deletion strains, locus YNL307C, strain MCK1, stronger effect = lower value 0.986 and 1.02 | S. cerevisiae deletion strains, locus YNL322C, strain KRE1 (second series), stronger effect = lower value 0.97 | S. cerevisiae deletion strains, locus YNL322C, strain KRE1, stronger effect = lower value 0.987 and 1.01 | S. cerevisiae deletion strains, locus YNR049C, strain mso1, stronger effect = lower value 0.98 | S. cerevisiae deletion strains, locus YNR052C, strain pop2, stronger effect = lower value 0.995 and 1.02 | S. cerevisiae deletion strains, locus YOL006C, strain TOP1, stronger effect = lower value 1.01 | S. cerevisiae deletion strains, locus YOL012C, strain htz1 0.984 and 1.9 | S. cerevisiae deletion strains, locus YOL147C, strain pex11, stronger effect = lower value 0.991 and 1.01 | S. cerevisiae deletion strains, locus YOR001W, strain rrp6, stronger effect = lower value 0.968 | S. cerevisiae deletion strains, locus YOR061W, strain CKA2, stronger effect = lower value 0.99 and 1 | S. cerevisiae deletion strains, locus YOR069W, strain VPS5, stronger effect = lower value 0.992 and 1.01 | S. cerevisiae deletion strains, locus YOR070C, strain gyp1, stronger effect = lower value 0.986 | S. cerevisiae deletion strains, locus YOR080W, strain dia2, stronger effect = lower value 0.984 | S. cerevisiae deletion strains, locus YOR083W, strain WHI5, stronger effect = lower value 0.999 | S. cerevisiae deletion strains, locus YOR106W, strain vam3, stronger effect = lower value 0.961 | S. cerevisiae deletion strains, locus YOR136W, strain idh2, stronger effect = lower value 0.989 and 1.02 | S. cerevisiae deletion strains, locus YOR144C, strain elg1, stronger effect = lower value 0.989 and 1.01 | S. cerevisiae deletion strains, locus YOR184W, strain ser1, stronger effect = lower value 0.984 and 1 | S. cerevisiae deletion strains, locus YOR231W, strain MKK1, stronger effect = lower value 1.01 | S. cerevisiae deletion strains, locus YOR265W, strain rbl2, stronger effect = lower value 0.973 | S. cerevisiae deletion strains, locus YOR270C, strain vph1, stronger effect = lower value 0.97 | S. cerevisiae deletion strains, locus YOR290C, strain snf2, stronger effect = lower value 0.98 | S. cerevisiae deletion strains, locus YOR316C, strain cot1, stronger effect = lower value 0.986 and 1.01 | S. cerevisiae deletion strains, locus YPL051W, strain arl3, stronger effect = lower value 0.991 | S. cerevisiae deletion strains, locus YPL055C, strain LGE1, stronger effect = lower value 1.03 and 1.02 | S. cerevisiae deletion strains, locus YPL078C, strain atp4, stronger effect = lower value 0.986 | S. cerevisiae deletion strains, locus YPL106C, strain sse1, stronger effect = lower value 0.971 | S. cerevisiae deletion strains, locus YPL240C, strain hsp82, stronger effect = lower value 0.969 | S. cerevisiae deletion strains, locus YPL241C, strain CIN2, stronger effect = lower value 0.995 and 1 | S. cerevisiae deletion strains, locus YPL256C, strain CLN2, stronger effect = lower value 1.03 | S. cerevisiae deletion strains, locus YPR119W, strain clb2, stronger effect = lower value 0.985 and 1.01 | S. cerevisiae deletion strains, locus YPR141C, strain kar3, stronger effect = lower value 0.981 and 1.02 | S. cerevisiae deletion strains, locus YPR163C, strain tif3, stronger effect = lower value 0.992 and 1.03 | S. cerevisiae deletion strains, locus YPR167C, strain met16, stronger effect = lower value 0.983 and 1.01 | S. cerevisiae deletion strains, strain wtn01, stronger effect = lower value 0.972 and 1.03 | S. cerevisiae strains, strain wild type, stronger effect = lower value 0.987
